Test results reported in PubChem BioAssay AID1508600 (Functional Genomics Laboratory (NCATS/FGL), 2020).
In all, about 53,000 sequences went through this assay and about 3,700 (7%) were called active. The sample as a whole holds a higher share of actives than the screen did. Values without a mark were called inactive.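 How the source made its calls: active means gene knockdowns whose robust z-score for IL-1 alpha signal is at least 2 or at most -2, so actives lie on both sides; inactive means the rest.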

Test: Components of the Cytosolic LPS Sensing Pathway: Gene Identification via Genome-wide siRNA Screen;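 further: robust z of the log signal after scaling to non-targeting control siRNA wells of the plate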
Conditions: RAW264.7 macrophages, IL-1a HTRF, actives lie on both sides, screened at 100 nM (by protocol), cells primed 5 h with Pam3CSK4 first
Outline: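 RAW264.7; siRNA 100 nM final, RNAiMAX, 48h 37 degrees C; Pam3CSK4 5 h; LipidA + TransIT-TKO 24 h; IL-1a HTRF; CellTiter-Glo viability; robust z vs negative-control median.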
In the case of GGGACUGGACCCAUACAAUTT against Cox5b, the z-score is reported as 4.27 (active). For CCAGAUACUUCUCAUGGCGTT against Dipk1b, the z-score was -0.0671. Sequence CCGGACCUCUGCGCAAUUUTT against Npb has a z-score of 0.289. GCAAUGCGACGUGCUCUAUTT against Trim67 gave a z-score of 0.136. GCCAUUCUUUGAAAAGAGGTT against Ak8 gave a z-score of -1.77. For GGGAUAACCAGUGAAUUUATT against Pcdhb15, the z-score was 2.23 (active). For CCUUCACCUGGCUAUUAGATT against Kif12, the z-score was -0.14. Work on GGCCAAGACCUCAGAGAUUTT against Apoa2 yielded a z-score of -1.39. Work on GGUCACGGAGAAACUAAAGTT against Ppme1 yielded a z-score of 0.703. Sequence GGGAAUGCUUAUGUAGGCATT against Aldh3b1 has a z-score of -1.03. CCGUGAUAACAACAUUUGUTT against Olfr750 gave a z-score of -0.833. With GCAUCCUUGACCGAUACUATT against Psmb2 the z-score was -2.78 (active). For GCUCAAUUUACAAAAGCCCTT against Pik3c2a, the z-score was -0.961. For GGGUUAAUGCAGCUCACGUTT against Lrrtm1, the z-score was 0.425. GGAGAUGGUCUCAUUAAGCTT against Psmd13 gave a z-score of -1.25. GGAGCCUCCAAGUUGUAAGTT against Ifi27l2b gave a z-score of 0.748. For GGACUGUUGAAUAAAACCUTT against Rnps1, the z-score was -2.29 (active). Work on GGUAGCAUAGGCUAGCAUATT against Crcp yielded a z-score of 0.0494. For GGAGGUGAACCAUAGAGAGTT against Csrnp2, the z-score was 1.12. Work on GGAAUUCAAGGGCUCCACATT against Grip1 yielded a z-score of 0.378. With CCUAAGUACUGUAAGAAUATT against Mycn the z-score was 0.506. In the case of GGAAUUUGAUUCUCUGCCUTT against Zfp646, the z-score is reported as 2.96 (active). For GGAGAAUGAACAGACAGAGTT against Slc39a14, the z-score was -2.06 (active). For GGUGGAACAGGCAGAAUUCTT against Syn2, the z-score was 1.92. For GGUAGUGGACAGUUUUGACTT against Mrpl55, the z-score was 0.675. In the case of GCAUGUUUAGAACUAGCUCTT against Zfp87, the z-score is reported as 0.76. For GCAAGUGGAGUUUAUUGAUTT against Dbndd2, the z-score was -0.0399. In the case of GGAAACCUGCAUCCUAUGATT against Olfr195, the z-score is reported as -0.196. With CGAAUUAUGGCACCGUCAATT against P2rx7 the z-score was -0.647. For GGUUAAAGGUCAGAUUUAGTT against Dapk2, the z-score was 2.54 (active).
